{"source": "PubChem BioAssay AID686979", "about": "(National Center for Advancing Translational Sciences (NCATS), 2013)", "note": "The campaign covered roughly 420,000 compounds. About 50,000 (12%) were called active. Not shown: some 26% with an inconclusive outcome. The list comes from a sample in which actives are over-represented; it also holds similar structures and randomly drawn compounds. A number with no mark means an inactive call. Calls follow the shape of the dose curve; as a rule, active = well fitted inhibition curve with a large enough effect; inconclusive = small, poorly fitted or top-dose-only effect; inactive = flat fitted curve, though single readings scatter.", "data": [{"experiment": "qHTS for Inhibitors of human tyrosyl-DNA phosphodiesterase 1 (TDP1): qHTS in cells in presence of CPT; also: nearly all actives have a fitted effect of over 55% in size; also: potency is read from the fitted curve at half-maximal effect; as to activity change, negative = growth inhibition: % is scaled to controls: 0 for no effect and ±100 for the full control effect", "conditions": "chicken DT40 Tdp1-/-;hTDP1 cells + 20 nM CPT, ATP luminescence, 48 h; series mostly up to 46.2 µM; activity change, negative = growth inhibition: at the top concentration", "procedure,_shortened": "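Chicken DT40 Tdp1-/- cells complemented with human TDP1, 400 cells/well, exposed to compounds plus 20 nM camptothecin for at least 48 h at 37 C; viability read as ATP content by CellTiter-Glo luminescence.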", "units": {"activity change, negative = growth inhibition": "%"}, "values": [{"compound": "C[C@@H]1CC[C@]2(O[C@@H](CCO)C[C@H](O)[C@H]2O)O1", "activity change, negative = growth inhibition": -8.7}, {"compound": "COc1ccc(CCN2CC(C(=O)OCC(=O)NCc3ccccc3Cl)CC2=O)cc1OC", "note": "(centres undefined)", "activity change, negative = growth inhibition": -3.56}, {"compound": "COc1ccc(Cl)cc1NC(=O)CN(C)CC(=O)Nc1ccc2c(c1)OCO2", "activity change, negative = growth inhibition": -29.4}, {"compound": "COc1ccc(-n2c(O)c(C=NCC(c3ccco3)N3CCCC3)c3ccccc3c2=O)cc1OC", "note": "(centres undefined)", "activity change, negative = growth inhibition": -27.4}, {"compound": "C=C1C(=O)[C@]23C[C@H]1CCC2[C@@]1(C)C(C[C@@H]3O)[C@](C)(C(=O)O)CC[C@@H]1O", "note": "(some centres undefined)", "Potency": "1.84 µM (active)"}, {"compound": "CCCS(=O)(=O)Nc1ccc(-c2cn3c(n2)SCC3)cc1", "activity change, negative = growth inhibition": -0.742}, {"compound": "O=C(NCC(=O)N1CCC2(CC1)NCCc1[nH]cnc12)c1ccc(Br)cc1", "activity change, negative = growth inhibition": -15.1}, {"compound": "O=C(Nc1ncc([N+](=O)[O-])s1)C1COc2ccccc2O1", "note": "(centres undefined)", "Potency": "14.6 µM (active)"}, {"compound": "COC(=O)[C@@H]1CC(O)CN1C(=O)C12CC3CC(CC(C3)C1)C2", "note": "(some centres undefined)", "activity change, negative = growth inhibition": 0.758}, {"compound": "CCn1c(CNC(=O)C23CC4CC(CC(C4)C2)C3)nnc1SCC(=O)Nc1ccc(OC)cc1", "activity change, negative = growth inhibition": -21.9}, {"compound": "Cc1cc2c(=O)n(CC(=O)NCC(=O)Nc3ccc(C(C)C)cc3)cnc2s1", "activity change, negative = growth inhibition": 1.73}, {"compound": "Cc1ccc(Cn2cc(C(=O)NN)c(=O)c3ccc(F)cc32)cc1", "activity change, negative = growth inhibition": -22.5}, {"compound": "CN(Cc1cc2cc(F)ccc2[nH]1)Cc1nc(-c2cnccn2)no1", "activity change, negative = growth inhibition": 9}, {"compound": "COc1ccc(/C(N)=N/OC(=O)Cc2ccccc2)cc1", "activity change, negative = growth inhibition": 13.2}, {"compound": "COCCCNS(=O)(=O)c1cccc(S(=O)(=O)c2cccc(S(=O)(=O)NCCCOC)c2)c1", "activity change, negative = growth inhibition": -26.2}, {"compound": "COc1ccc(-n2ncc3c(SCC(=O)NNC(C)=O)ncnc32)cc1", "activity change, negative = growth inhibition": 5.07}, {"compound": "OC(CN1C2=NCCCN2c2ccccc21)c1ccc(Br)cc1", "note": "(centres undefined)", "activity change, negative = growth inhibition": -29.8}, {"compound": "Cc1cccc(C)c1NC(=O)CS(=O)CC(=O)N1CCN(c2ccccc2)CC1", "note": "(centres undefined)", "activity change, negative = growth inhibition": -12.8}, {"compound": "Cc1ccc2nc3c(cc(C(=O)NC4CCCCC4)c(=N)n3C(C)C)c(=O)n2c1", "activity change, negative = growth inhibition": 6.44}, {"compound": "CC1(C(=O)NS(=O)(=O)c2ccccc2)CCN1C(=O)C1CCCCC1", "note": "(centres undefined)", "activity change, negative = growth inhibition": -11.8}, {"compound": "O=[N+]([O-])c1cc(Br)c(O)c(/C=N/Nc2nc3ccccc3s2)c1", "Potency": "8.2 µM (active)"}, {"compound": "O=C(CSc1ncn[nH]1)N/N=C/c1ccc(F)cc1", "activity change, negative = growth inhibition": 0.0663}, {"compound": "COC(=O)c1ccc(COc2ccc(C#N)cc2)o1", "activity change, negative = growth inhibition": -0.114}, {"compound": "Oc1cccc(CCc2ccccn2)c1", "activity change, negative = growth inhibition": -10.9}, {"compound": "CNc1cc(-c2c(C)noc2C)ncn1", "Potency": "13 µM (active)"}, {"compound": "CCc1ccc(OCC(O)CN2CCN(CCO)CC2)cc1", "note": "(centres undefined)", "activity change, negative = growth inhibition": 4.93}, {"compound": "CC(C)C(NC(=O)C1CCC(C(C)(C)C)CC1)C(=O)NCCCN1CCCCC1", "note": "(centres undefined)", "activity change, negative = growth inhibition": 26.4}, {"compound": "CCOC(=O)N1CCC(N2CCOc3ccc(CN4CCC(O)(c5cccnc5)CC4)cc3C2)CC1", "activity change, negative = growth inhibition": 7.91}, {"compound": "COc1ccc(CC(=O)Nc2ccccc2NC(=O)c2ccco2)cc1OC", "activity change, negative = growth inhibition": -0.664}, {"compound": "COc1cc(C=O)ccc1Oc1nnnn1-c1ccccc1", "activity change, negative = growth inhibition": 13.2}, {"compound": "CN(C)S(=O)(=O)c1ccc(N2CCCC2=O)c([N+](=O)[O-])c1", "activity change, negative = growth inhibition": 15.4}, {"compound": "COc1ccc(CCNC(=O)C(=O)NCC2OCCN2S(=O)(=O)c2ccc(OC)c(C)c2)cc1", "note": "(centres undefined)", "Potency": "18.4 µM (active)"}, {"compound": "COc1cc(C(=O)Nc2ncccc2C)ccc1OCC(=O)N1CCOCC1", "activity change, negative = growth inhibition": -0.766}, {"compound": "NC(=O)Cn1cc(/C=N\\NS(=O)(=O)c2ccccc2)c2ccccc21", "activity change, negative = growth inhibition": -4.65}, {"compound": "CCCN(CCC)CCNC(=O)Cn1cnc2sc(C)c(S(=O)(=O)N3CCC(C)CC3)c2c1=O", "activity change, negative = growth inhibition": 4.45}, {"compound": "C/C(COc1ccccc1)=N\\NC(=O)c1nnn(-c2nonc2N)c1-c1ccc(C)cc1", "activity change, negative = growth inhibition": -13.7}, {"compound": "C[C@]12CCC(=O)C=C1C=CC1C2CC[C@@]2(C)C1CC[C@@]21CCC(=O)O1", "note": "(some centres undefined)", "Potency": "20.6 µM (active)"}, {"compound": "COC(C[C@@H](O)C[C@@H](O)[C@H](C)OCc1ccccc1)OC", "activity change, negative = growth inhibition": 12.1}, {"compound": "CCN(CC)c1ccc2oc(=O)c(C)nc2c1", "Potency": "5.17 µM (active)"}, {"compound": "O=C(c1ccc(CN2CCOCC2)cc1)N1CCN(c2ccccc2F)CC1", "activity change, negative = growth inhibition": 8.09}, {"compound": "Cc1ccc(S(=O)(=O)N(Cc2cccc([N+](=O)[O-])c2)C(=O)N2CCN(C)CC2)cc1", "activity change, negative = growth inhibition": -7.27}, {"compound": "O=C(COc1ccc(S(=O)(=O)NCc2ccccc2)cc1)N1CCOCC1", "activity change, negative = growth inhibition": 0.118}, {"compound": "CC1(C)C=C2[C@H]3CC[C@@H]4[C@@]5(C)CCC(=O)C(C)(C)[C@@H]5CC[C@@]4(C)[C@]3(C)CC[C@@]2(C(=O)O)CC1", "Potency": "5.17 µM (active)"}, {"compound": "c1ccc(-n2nnnc2N2CCOCC2)cc1", "activity change, negative = growth inhibition": -12.1}, {"compound": "CCCNC(=O)N1CCC(c2ccc3c(c2)OCO3)CC1", "activity change, negative = growth inhibition": -2.65}, {"compound": "COc1cccc(-c2cnc(C(O)c3ccccc3OC)[nH]2)c1", "note": "(centres undefined)", "activity change, negative = growth inhibition": -15.6}, {"compound": "Cc1cc(C(=O)Nc2cccc(C(F)(F)F)c2)c2c(C)nn(-c3cccc(F)c3)c2n1", "Potency": "18.4 µM (active)"}, {"compound": "Cc1cc(OC(C)C(=O)Nc2ccc(S(=O)(=O)Nc3onc(C)c3C)cc2)cc(C)c1Cl", "note": "(centres undefined)", "activity change, negative = growth inhibition": 5.33}, {"compound": "O=c1c(F)cn(C2CCCO2)c(=O)n1Cc1ccccc1Cl", "note": "(centres undefined)", "activity change, negative = growth inhibition": -0.787}]}]}
